# ± gives the standard deviation of the averaged measurements. The full ranking holds about 33,000 sequences; the median of “E-score (rank enrichment, -0.5 to 0.5)” is about -0.0075, and the highest 2% start at about 0.23. The sample as a whole holds a higher share of the highest values than the screen did.
# Tested on: WT Max(13-93) synthetic (M65Nle)
# Experiment: PBM 8-mer E-score (E-score (rank enrichment, -0.5 to 0.5)); higher = stronger preferential binding
# Description: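 Protein binding microarray (universal PBM chip covering all 10-mers in fixed probe flanks) with chemically synthesized human Max(13-93) bHLH-LZ analogs (not full-length Max) bearing noncanonical residues (hArg, Tha, Aib, Nle at 65) and aromatic Cys staples. Read-out per 8-mer (and its reverse complement): E-score (rank-based enrichment, -0.5 to 0.5) and Z-score of median probe intensity.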
row,Sequence,PBM 8-mer E-score
1,CTTTTTGC,0.046 ± 0.063
2,GACATATA,0.0052 ± 0.075
3,TAGATTGA,-0.00515 ± 0.13
4,CTAGGTAA,-0.0715 ± 0.093
5,GGTTCCTA,-0.109 ± 0.046
6,ATTTAATA,0.23 ± 0.013
7,ACGTTGTC,0.232 ± 0.011
8,ACTAGACT,0.0207 ± 0.063
9,ATGTAAAT,0.224 ± 0.021
10,AAAGGCAA,0.225 ± 0.019
11,CACATTCA,0.111 ± 0.11
12,CATATTAG,0.15 ± 0.046
13,CCCGTGAG,-0.0893 ± 0.044
14,AAGCTGGC,-0.176 ± 0.06
15,ATCGCGCA,-0.034 ± 0.026
16,TAATTATA,0.264 ± 0.11
17,GGTTTGAA,0.145 ± 0.0079
18,CTATAACC,0.0479 ± 0.05
19,GCACGTCC,-0.0119 ± 0.016
20,GCAACCAA,0.00549 ± 0.078
21,ACGCATTC,-0.0561 ± 0.13
22,GATGGTTA,0.0493 ± 0.12
23,ATCATGAG,0.058 ± 0.031
24,CACTTCTC,0.0461 ± 0.0024
25,AAGAACAT,0.2472 ± 0.0023

row,Sequence,PBM 8-mer E-score
1,AACAATAG,-0.112 ± 0.17
2,CAGCGGGA,-0.165 ± 0.016
3,CTTGATTA,0.12 ± 0.025
4,CACCATTA,-0.0432 ± 0.14
5,AGTGCGTG,0.0848 ± 0.032
6,GAACAAGA,0.137 ± 0.095
7,AATAACAG,0.17 ± 0.06
8,AAGGCCCA,-0.0696 ± 0.03
9,GGAGCTTA,-0.168 ± 0.098
10,GACTAAAA,-0.0397 ± 0.075
11,ACGCGTAA,0.105 ± 0.048
12,AGGTGACG,-0.053 ± 0.045
13,ACCACGCG,0.361 ± 0.016
14,AAGTACAA,0.225 ± 0.15
15,CTGTATTA,0.138 ± 0.0022
16,TCGTGGAA,0.163 ± 0.02
17,AATATAGA,0.277 ± 0.044
18,TAGAAATA,0.251 ± 0.07
19,GAAATCAA,0.138 ± 0.029
20,CATGATAA,0.296 ± 0.039
21,GGCTGGCA,-0.311 ± 0.1
22,AGGTGATA,-0.0245 ± 0.055
23,AAGGACAA,-0.103 ± 0.0038
24,TATGAATA,0.151 ± 0.12
25,AAATGCGA,-0.0159 ± 0.018

row,Sequence,PBM 8-mer E-score
1,ACACGTGT,0.487 ± 0.002
2,AGGGTGCC,-0.11 ± 0.043
3,ATAACCAG,0.113 ± 0.031
4,GCACACGC,0.284 ± 0.051
5,CACGCGGC,0.323 ± 0.0093
6,CATCTTTA,-0.0556 ± 0.15
7,ATCATGAA,0.0859 ± 0.037
8,ACGTGGCG,0.296 ± 0.05
9,GCACGCGC,0.171 ± 0.025
10,AGATTACC,-0.00321 ± 0.065
11,AATACAAT,0.0116 ± 0.074
12,AACACATC,-0.0183 ± 0.028
13,CCGTGGCA,-0.0466 ± 0.052
14,AGGAGATA,0.0677 ± 0.065
15,TATTAGCA,0.103 ± 0.035
16,ATCGCGGC,-0.136 ± 0.14
17,AAAATATC,0.098 ± 0.12
18,GCCGAAGC,-0.212 ± 0.034
19,ATAAAACA,0.24 ± 0.0041
20,CTTGAAAA,0.0938 ± 0.0069
21,CTGATCCA,0.0725 ± 0.042
22,ATTATATA,0.125 ± 0.052
23,AACATGCC,0.093 ± 0.12
24,GCTGCGAC,-0.219 ± 0.069
25,GTATTAAA,0.188 ± 0.077

row,Sequence,PBM 8-mer E-score
1,AATAAAAT,0.144 ± 0.068
2,GTAAGTTA,0.0737 ± 0.022
3,AGGGTTTA,0.152 ± 0.0074
4,CAGATATA,0.108 ± 0.023
5,GCAGACCA,-0.213 ± 0.1
6,GGTATACA,0.0958 ± 0.069
7,AATATTAG,0.152 ± 0.15
8,CCATTGGG,-0.154 ± 0.1
9,ATTATATC,0.247 ± 0.059
10,CAAAATAA,0.239 ± 0.012
11,ACATGCGA,0.141 ± 0.025
12,ATATGTAA,0.239 ± 0.05
13,AAACTCAG,-0.0399 ± 0.035
14,ACGTGTCC,0.243 ± 0.037
15,AGCACGCA,-5e-06 ± 0.0011
16,GGGCCATA,0.00373 ± 0.018
17,CACAGGTA,0.11 ± 0.061
18,GGTTATCA,0.232 ± 0.078
19,ACGAAGTG,0.00194 ± 0.018
20,CCAGTGGG,-0.122 ± 0.16
21,ATATAACC,0.0791 ± 0.029
22,GTTTTGTA,0.248 ± 0.031
23,AATGTATG,0.255 ± 0.086
24,CCGCTCGC,-0.0861 ± 0.086
25,GTTCTCGA,0.0864 ± 0.12

row,Sequence,PBM 8-mer E-score
1,CGGCAACA,-0.15 ± 0.01
2,TACGTAAA,0.233 ± 0.068
3,AGCTAATG,-0.0403 ± 0.0067
4,AACGAGAT,-0.133 ± 0.092
5,CATAAATA,0.313 ± 0.0091
6,AGGCCAAA,-0.0704 ± 0.025
7,CGTGAGCA,-0.0547 ± 0.079
8,AATGATCC,-0.122 ± 0.097
9,AACACGTC,0.0692 ± 0.09
10,AGTAGTTC,-0.116 ± 0.027
11,ATGGCTAG,0.0642 ± 0.13
12,CCTCCCAA,0.0602 ± 0.2
13,AGACGTAG,0.0572 ± 0.041
14,TACATGAA,0.11 ± 0.053
15,AAAAACCA,0.238 ± 0.057
16,AAGGCGTC,-0.0911 ± 0.022
17,ATTGCATG,0.163 ± 0.15
18,ATGTGCGC,0.1696 ± 0.00066
19,ACACGTAG,0.0871 ± 0.035
20,ATAACTAC,0.239 ± 0.077
21,GACTACAC,0.0803 ± 0.16
22,ACGTGTAA,0.35 ± 0.019
23,CATTTGAC,0.0512 ± 0.021
24,CGACGTGC,-0.0266 ± 0.031
25,GTACATAA,0.236 ± 0.0032

row,Sequence,PBM 8-mer E-score
1,CTGCCAAG,-0.0342 ± 0.067
2,ATCGTCTG,-0.0768 ± 0.04
3,CAGAGTGC,-0.201 ± 0.058
4,ATATTAAT,0.274 ± 0.059
5,GTGAAACA,0.0563 ± 0.012
6,GAATGTGA,0.0246 ± 0.0085
7,CTTTATAA,0.127 ± 0.026
8,ATGTTTTG,0.24 ± 0.066
9,ATATATGC,0.0949 ± 0.049
10,CACGCCTG,0.0753 ± 0.081
11,CATGGTTA,0.2411 ± 0.0015
12,ATGACAAG,0.119 ± 0.12
13,ATGCCGCC,-0.15 ± 0.1
14,CATAACAA,0.251 ± 0.042
15,ACCATCCA,0.0359 ± 0.035
16,ATGCTTTC,0.174 ± 0.051
17,AATTATAA,0.214 ± 0.072
18,CCGACCGC,-0.0589 ± 0.088
19,ACACACGC,0.208 ± 0.02
20,CAGAGGTA,0.0024 ± 0.058
21,GATACCAC,0.0906 ± 0.0058
22,CTGAACGC,-0.243 ± 0.0048
23,TTATTAAA,0.131 ± 0.26
24,CTTTTCTA,0.0691 ± 0.035
25,ACAAACAA,0.112 ± 0.0055

row,Sequence,PBM 8-mer E-score
1,ATATATTA,0.256 ± 0.08
2,ACACACGT,0.295 ± 0.028
3,AGTTGTGG,0.00744 ± 0.15
4,ATGTGCAA,0.203 ± 0.06
5,GACCGATA,-0.0238 ± 0.067
6,AATGCACA,0.128 ± 0.055
7,ACCGAAGC,-0.0719 ± 0.043
8,CTATGTAA,-0.0284 ± 0.05
9,CCGTGATA,-0.0612 ± 0.11
10,ATGCATTC,0.197 ± 0.016
11,CGAAACGC,-0.14 ± 0.0054
12,ACAATACA,0.106 ± 0.079
13,ACATATGT,0.265 ± 0.11
14,CAATGCGC,0.0235 ± 0.012
15,GAACCAGC,-0.132 ± 0.07
16,AAAACAAG,0.122 ± 0.18
17,ATTTTATA,0.229 ± 0.058
18,AGGGTAGA,-0.0604 ± 0.015
19,CGCATGCA,0.175 ± 0.029
20,ATGCAACC,0.244 ± 0.066
21,CGGCAATC,-0.205 ± 0.029
22,AAAAACGA,0.25 ± 0.03

# — the supplement of paper PMC12636033
